In PubChem BioAssay (NCI) one finds growth inhibition data, which are given here for 38 compounds.

A short description of assay [1]: NCI Yeast Anticancer Drug Screen. Data for the rad50 strain (AID 155).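 Further: 0% = growth of vehicle-only cultures of the same strain.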 The conditions noted are these: S. cerevisiae rad50 strain growth inhibition; at 50.0 µM; active compounds read high. In outline:
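Relative growth inhibition (compound vs vehicle) was measured in yeast with a defined repair-gene alteration.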

Assay [2] is described as follows: NCI Yeast Anticancer Drug Screen. Data for the mec2-1 strain (AID 157). Particulars: S. cerevisiae mec2-1 strain, at 50.0 µM, active compounds read high. The gist of the method: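 Strain: mec2-1 (DNA repair/cell cycle alteration). Compound exposure, then growth measured; inhibition expressed relative to vehicle.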
Assay [3] in a line: NCI Yeast Anticancer Drug Screen. Data for the sgs1 mgt1 strain (AID 161).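 Further: 0% = growth of cultures given vehicle only.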 The conditions noted are these: S. cerevisiae sgs1 mgt1 strain, at 50.0 µM, active compounds read high. In outline: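 Mutant yeast exposed to compound; growth scored against vehicle-only wells.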
A short description of assay [4]: NCI Yeast Anticancer Drug Screen. Data for the cln2 rad14 strain (AID 165).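 Further: 0% = growth equal to vehicle treated cultures.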 The conditions noted are these: S. cerevisiae cln2 rad14 strain, at 50.0 µM, active compounds read high. The gist of the method:
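Compounds are applied to the cln2 rad14 yeast strain, and growth is then compared with that of vehicle-treated cultures to give inhibition.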

A short description of assay [5]: NCI Yeast Anticancer Drug Screen. Data for the bub3 strain (AID 167). Particulars: S. cerevisiae bub3 mutant strain, at 50.0 µM, active compounds read high. The gist of the method:
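Screening used yeast with an engineered genetic alteration affecting cell cycle control. Compound-exposed cultures were compared with vehicle cultures, and reduced growth was taken as inhibition.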

Assay [6] can be described thus: NCI Yeast Anticancer Drug Screen. Data for the mlh1 rad18 strain (AID 175). The conditions noted are these: S. cerevisiae mlh1 rad18 strain growth inhibition; at 50.0 µM; active compounds read high. The gist of the method:
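Read-out is yeast growth inhibition, calculated against vehicle-only controls. The compound was applied to a strain engineered with DNA damage repair alterations.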

About 79,000 compounds went through this panel and 15% of them were active in at least one assay; those are over-represented in the sample as a whole. A number with no mark means an inactive call. The source made the active and inactive calls. No stated cut-off is given here; in the data, active means growth inhibition above about 70%; inactive means the rest.

Consider `CCOC(=O)Nc1ccc(C2OCCS2)cc1` (stereo not drawn), for which the growth inhibition was 1.05% in assay [1]; -21.6% in assay [2]; 9.45% in assay [3]; -0.65% in assay [4]; -19.8% in assay [5]; 10.2% in assay [6].
As for `O=C(O)c1ccc(Br)cc1C(=O)O`, the growth inhibition in assay [1] is 7.6%; in assay [2], 3.6%; in assay [3] it was 1.5%; in assay [4], 4.35%; in assay [5] it was 4.65%; in assay [6] it was -1.6%.
As for `C=C1C(=O)OC2C1C(OC(=O)/C(=C/C)COC(C)=O)CC1(CO1)C1C(OC(=O)/C(=C/C)CO)C=C(C)C21` (stereo not drawn), the growth inhibition in assay [1] is -20.6%; in assay [2] it was -19%; in assay [3] it was -21.1%; in assay [4] it was 1.55%; in assay [5], -41.1%; in assay [6], -8.05%.
Take `CCOC(=O)NC(C(N)=O)C(N)=O`: the growth inhibition in assay [1] is -0.3%; in assay [2], 15.8%; in assay [3] it was -1.6%; in assay [4], -44%; in assay [5] it was -13.3%; in assay [6], -2.45%.
Regarding `O=S(O)CCCCCSSSCCCCCS(=O)O`, the growth inhibition was 8.2% in assay [1]; 8.8% in assay [2]; -2.8% in assay [3]; -10.4% in assay [4]; 9.05% in assay [5]; 44.7% in assay [6].
`CCNC(=O)OCCN(CCOC(=O)NCC)CCc1ccccc1`: the growth inhibition in assay [1] was 8.7%; in assay [2] it was 9.15%; in assay [3], 15.5%; in assay [4], -7.75%; in assay [5], -17.4%; in assay [6], 6.3%.
As for `COC(=O)C1C(C(=O)OC)C(C(=O)OC)C1C(=O)OC` (stereo not drawn), the growth inhibition is 1.6% in assay [1]; -0.35% in assay [2]; -0.45% in assay [3]; 9.5% in assay [4]; 1.4% in assay [5]; 26.9% in assay [6].
For `N#Cc1c(N2CCCC2)ncn(Cc2ccccc2)c1=S`, the growth inhibition is -10.9% in assay [1]; -15.1% in assay [2]; -8.4% in assay [3]; -25.1% in assay [4]; -5.1% in assay [5]; -0.2% in assay [6].
With `CCOC(=O)c1ccc2c3c(ccc([N+](=O)[O-])c13)CC2`, the growth inhibition in assay [1] was -7%; in assay [2], -6.25%; in assay [3], -14%; in assay [4], -1.9%; in assay [5] it was 18.5%; in assay [6], -8.35%.
`O=S(=O)(N/N=C/c1ccc(/C=N/NS(=O)(=O)c2ccccc2)cc1)c1ccccc1`: the growth inhibition in assay [1] is -6.9%; in assay [2], -15.8%; in assay [3], -21.3%; in assay [4], 12.6%; in assay [5] it was -7.95%; in assay [6], 0.15%.
In the case of `CCCC(=O)Oc1ccc(C)cc1C(C)(C)C`, the growth inhibition is 6.65% in assay [1]; -22.2% in assay [2]; -4.95% in assay [3]; 9.5% in assay [4]; -10.2% in assay [5]; 4.25% in assay [6].
Take `COC(=O)C1(C)C=CC(=O)C2(C)C1C(O)C1OC3CC(c4ccoc4)C(C)=C3C1(C)C2CC(=O)O` (stereo not drawn): the growth inhibition in assay [1] was 19.9%; in assay [2] it was -7%; in assay [3], 20.1%; in assay [4], 12.4%; in assay [5], 10.8%; in assay [6], -21.3%.
With `CN(C)S(=O)(=O)c1cccc([N+](=O)[O-])c1`, the growth inhibition in assay [1] was 17.5%; in assay [2] it was 7.5%; in assay [3], 18.1%; in assay [4], 8.5%; in assay [5] it was -6.3%; in assay [6], 8.8%.
Take `O=C(OC1COC(OCc2ccccc2)C(OC(=O)c2ccccc2)C1OC(=O)c1ccccc1)c1ccccc1` (stereo not drawn): the growth inhibition is 8% in assay [1]; -24.4% in assay [2]; 3.1% in assay [3]; -30.3% in assay [4]; 0.4% in assay [5]; 2.75% in assay [6].
On to `CCN(CC)C(=O)CC(C)(C)O`, for which the growth inhibition in assay [1] is 4.95%; in assay [2], 9.15%; in assay [3], -5.75%; in assay [4] it was -0.9%; in assay [5], 6.15%; in assay [6], -1.6%.
On to `NCCNC(=O)Cc1cccs1`, for which the growth inhibition was 1.5% in assay [1]; -8.5% in assay [2]; -12.4% in assay [3]; -21.6% in assay [4]; 4.45% in assay [5]; -0.8% in assay [6].
As for `c1ccc(-c2nc3ccccc3n2CCc2ccncc2)nc1`, the growth inhibition in assay [1] is 11%; in assay [2] it was 10.4%; in assay [3], 14%; in assay [4], -14%; in assay [5], 3.2%; in assay [6] it was 20.9%.
As to `CC1OC(c2cccc([N+](=O)[O-])c2)OCC1(C)C` (stereo not drawn), the growth inhibition in assay [1] is -14.7%; in assay [2], -19.4%; in assay [3], -4.9%; in assay [4], -32.6%; in assay [5], 15.1%; in assay [6] it was -16.6%.
`OCC1OC(n2cnc3c(NCc4ccccc4)ncnc32)C(O)C1O` (stereo not drawn): the growth inhibition in assay [1] is -14.3%; in assay [2], -2.5%; in assay [3], 3.2%; in assay [4], -44.2%; in assay [5] it was 11.6%; in assay [6], 0.55%.
Consider `O=[N+]([O-])c1ccc(-c2nnn(Cc3ccco3)c2N2CCCCC2)cc1`, for which the growth inhibition in assay [1] is 69.6%; in assay [2] it was 70.7% (active); in assay [3], 91.2% (active); in assay [4] it was 84.2% (active); in assay [5], 95.7% (active); in assay [6], 81.3% (active).
`c1ccc(-c2ccc(-c3ccccc3)c(-c3ccc4c(c3)CCC4)c2-c2ccccc2)cc1`: the growth inhibition in assay [1] was 14.1%; in assay [2] it was 13.3%; in assay [3], 7.25%; in assay [4], 13.9%; in assay [5], -3.85%; in assay [6], 21.8%.
For the compound `CCOC(=O)C(C(O)c1ccc([N+](=O)[O-])cc1)P(=O)(OCC)OCC` (stereo not drawn), the growth inhibition in assay [1] was 24.3%; in assay [2] it was -16.4%; in assay [3] it was -4.7%; in assay [4], 5.25%; in assay [5], -10.9%; in assay [6], -20.2%.
In the case of `CCc1onc(-c2noc(CC)c2C)c1C`, the growth inhibition in assay [1] is -5.35%; in assay [2], 6.5%; in assay [3] it was 0.25%; in assay [4] it was -9.35%; in assay [5], -1.5%; in assay [6], 12.3%.
In the case of `CC1=CC(=O)C2=C(C)CCC3C(C)C(=O)OC3C12` (stereo not drawn), the growth inhibition in assay [1] was -4.2%; in assay [2], -9.85%; in assay [3], -6.75%; in assay [4], 10.8%; in assay [5], -3.55%; in assay [6] it was -60.7%.
Turning to `C/C(CC(=O)Nc1ccc(Cc2ccc(Cl)cc2)cc1)=N/Nc1ccc([N+](=O)[O-])cc1[N+](=O)[O-]`, the growth inhibition in assay [1] is 28.1%; in assay [2], -0.25%; in assay [3], 31.4%; in assay [4] it was -1.15%; in assay [5], -8.55%; in assay [6], 22.6%.
As for `COC(=O)c1ccc(CS(=O)(=O)c2ccccc2)cc1`, the growth inhibition in assay [1] was 2%; in assay [2], -6.3%; in assay [3], 4.6%; in assay [4], 7.1%; in assay [5], 14.7%; in assay [6], -11.5%.
Turning to `O=COCCOC=O`, the growth inhibition in assay [1] was 19.9%; in assay [2] it was 5.55%; in assay [3], -23.6%; in assay [4], 20.6%; in assay [5], 10.2%; in assay [6], 14.2%.
With `C=CC(C)(C)NC(C(=O)N1CCC[C@H]1c1nc(-c2nc(C(=O)OCC=C(C)C)c(C)o2)c(C)o1)C(C)C` (stereo partly drawn), the growth inhibition in assay [1] was -4.25%; in assay [2], -10.7%; in assay [3], 15.6%; in assay [4], -11.3%; in assay [5] it was 3.05%; in assay [6] it was -2.85%.
On to `O=C(CCN1CCCCC1)Nc1ccc2sc3ccccc3c(=O)c2n1`, for which the growth inhibition in assay [1] is 51.9%; in assay [2], -19.7%; in assay [3], -0.6%; in assay [4], 9.1%; in assay [5], 11.1%; in assay [6] it was 10.7%.
In the case of `CCOC(=O)N(C)N=NCCCl`, the growth inhibition was 15.2% in assay [1]; 2.2% in assay [2]; -5.05% in assay [3]; -26.9% in assay [4]; 8.2% in assay [5]; -4.9% in assay [6].
For the compound `CN(C)CCC(=O)Cc1ccccc1`, the growth inhibition is -8.8% in assay [1]; -12.3% in assay [2]; -4.55% in assay [3]; -8.15% in assay [4]; -26.1% in assay [5]; 0.95% in assay [6].
As for `Nc1c2cc3ccc2nc2ccc(cc12)OCCOCCOCCOCCOCCOCCO3`, the growth inhibition was -3.05% in assay [1]; -16.1% in assay [2]; -9.55% in assay [3]; -12% in assay [4]; -0.35% in assay [5]; -21.2% in assay [6].
For the compound `CNC(=O)C(C)Oc1ccc(OCC2CCCCC2)cc1` (stereo not drawn), the growth inhibition in assay [1] is -0.8%; in assay [2], -44.2%; in assay [3], -14.4%; in assay [4], -35.5%; in assay [5] it was -46.9%; in assay [6] it was -55.6%.
Consider `OCC1CC2c3ccccc3C1c1ccccc12` (stereo not drawn), for which the growth inhibition in assay [1] is -12%; in assay [2], -22.1%; in assay [3], -12.1%; in assay [4] it was -0.05%; in assay [5], -28.4%; in assay [6], -6.75%.
Turning to `COc1ccc(C=C2C(=O)OC(C)(C)OC2=O)cc1OC`, the growth inhibition in assay [1] is -6.7%; in assay [2] it was -8.85%; in assay [3] it was -8.5%; in assay [4], 30%; in assay [5], -23.8%; in assay [6], -4.85%.
As to `C=C(C)C(=O)Nc1ccc(-n2[nH]c(C)c(N=Nc3ccc(N(C)C)cc3)c2=O)cc1`, the growth inhibition in assay [1] was 6.95%; in assay [2], -5.5%; in assay [3], -14.6%; in assay [4], -36%; in assay [5], -2.55%; in assay [6] it was 1.85%.
Turning to `CCCCOC(=O)NC(=O)c1cn(CCCOC(=O)CCCCCCCCC(=O)OCCCn2cc(C(=O)NC(=O)OCCCC)c(=O)[nH]c2=O)c(=O)[nH]c1=O`, the growth inhibition is -23.2% in assay [1]; -28.2% in assay [2]; -32.8% in assay [3]; 5.05% in assay [4]; -5.85% in assay [5]; -35.9% in assay [6].
Turning to `CC(C)(C)OC(=O)NC1CCC(C(C)(C)C)CC1` (stereo not drawn), the growth inhibition was 1.95% in assay [1]; -2.95% in assay [2]; -4% in assay [3]; 8.65% in assay [4]; 7.9% in assay [5]; 24.1% in assay [6].
